# IEC-6 tox = cytotoxicity in IEC-6 intestinal epithelial cells, primary screen, cytotoxicity control for KLF5 inhibitor project, cell-based, luminescence | inhibition, % at 5 µM | 0.78% of 290,000 active | IEC-6 cytotoxicity, luminescence viability; in the data active = inhibition above about 22%
# APP transl inh = inhibitors of APP translation via 5'UTR reporter, primary screen, APP 5'UTR luciferase, SH-SY5Y cells; AID 1285, 2008; 0.82% of 190,000 active; inhibition, % at 2 µM; SH-SY5Y APP 5'UTR-luciferase reporter, luminescence;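 active = inhibition above a set limit, derived from the sample mean plus 3 SD, cut at about 45% in these data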
# aSyn UTR inh = MLPCN primary screen, SNCA 5' untranslated region; alpha-synuclein 5'UTR reporter, inhibitor activity; AID 1813, 2009; inhibition, % (tested at 7.5 µM); 0.82% of 300,000 active; in the data active = inhibition above about 60%;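 note: H4 neuroglioblastoma cells stably carrying SNCA 5'UTR luciferase fusion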
# KLF5 inh = KLF5 expression inhibitors, primary screen, DLD-1 cells, luminescence; DLD-1 KLF5 promoter-luciferase reporter; inhibition, % at 5 µM; 0.23% of 290,000 active; AID 1700, 2009;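 active = inhibition above a per-plate limit of that plate's mean compound inhibition plus 3 SD, cut at about 60% in these data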;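 note: higher means less KLF5 promoter-driven luciferase light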
# Ba/F3 V617F tox = reduced viability of JAK2V617F-dependent Ba/F3 cells, primary screen, JAK2V617F inhibitor project, cell-based, Ba/F3 EpoR-JAK2V617F, luminescence; inhibition, % at 5.6 µM; 1.1% of 220,000 active; ATP luminescence;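 active = inhibition above the campaign mean plus 3 SD over all tested compounds, cut at about 24% in these data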;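 note: cytokine-independent growth of Ba/F3 cells driven by EpoR plus mutant JAK2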
# BaF3 parental = parental Ba/F3 cell viability inhibition, counter-screen for JAK2V617F inhibitor project, murine pro-B, CellTiter-Glo luminescence; CellTiter-Glo ATP luminescence; inhibition, % at 5.6 µM; 1.1% of 220,000 active;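 active = inhibition above a per-campaign cutoff, the mean inhibition of all tested compounds plus 3 SD, cut at about 27% in these data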
# Numbers stand for hits; – = inactive; ? = inconclusive; · = no result shown. A selection: hits, their analogues and other compounds. The true share with any hit is near 2.2%.
SMILES,IEC-6 tox,APP transl inh,aSyn UTR inh,KLF5 inh,Ba/F3 V617F tox,BaF3 parental
CC(=O)OC1(c2ccccc2)CC(C(C)(C)C)CN(C(C)(C)C)C1 (centres undefined),–,–,–,–,–,–
COc1ccc(C)cc1NC1=NC(C)(C)CS1,–,–,–,–,–,–
CCOC(=O)C1(CCCc2ccccc2)CCN(C2CCC2)CC1,–,–,–,–,–,–
CCOc1cccc(CNCCc2c(C)[nH]c3ccc(OC(F)(F)F)cc23)c1O,–,·,113,–,·,·
COC(=O)c1nc(-c2ccc3c(n2)C(=O)C(N)=C(OC)C3=O)c(N)c(-c2ccc(OC)c(OC)c2O)c1C,–,·,97,–,–,–
Cc1cccc(Cn2cc(C=O)c3ccccc32)c1,–,·,67.6,–,·,·
CC(=O)OC(C)(C)/C=C/C(=O)[C@](C)(O)[C@H]1[C@H](O)C[C@@]2(C)[C@@H]3CC=C4[C@H](C[C@H](O)C(=O)C4(C)C)[C@]3(C)C(=O)C[C@]12C,98.5,90.4,·,82.8,100.8,88.2
CCC[N+]12CCC(CC1)C(=C(c1ccccc1)c1ccccc1)C2,–,–,–,–,–,36.5
C[N+]1(CC2COC(c3ccco3)O2)CCCCC1 (centres undefined),–,–,–,–,–,–
NC(=S)c1cn(C2OC(CO)C(O)C2O)c2ncnc(N)c12 (centres undefined),100,·,105,110,99,104
CCn1c(NN=O)nc2ccccc21,–,–,74,–,–,–
CC(=O)O[C@@]12CO[C@@H]1C[C@H](O)[C@@]1(C)C(=O)[C@H](O)C3=C(C)[C@@H](O)C[C@@](O)([C@@H](OC(=O)c4ccccc4)C12)C3(C)C (some centres undefined),–,·,–,–,·,·
O=C(NC(=S)N1C[C@H]2C[C@H](C1)c1cccc(=O)n1C2)c1ccc(Cl)cc1Cl,–,·,–,–,·,·
O=[N+]([O-])c1ccc(N2CCCCCC2)c2ncccc12,–,–,–,–,–,–
CC12CC[C@H]3[C@@H](CCC4(O)C[C@H](O)CCC34/C=N/NC(=O)c3ccccc3F)C1(O)CCC2C1=CC(=O)OC1 (some centres undefined),–,·,64,–,–,–
Cc1nc2c(c(=O)[nH]1)C(c1ccccc1Cl)c1c(c3ccccc3oc1=O)O2 (centres undefined),–,·,–,–,–,–
O=C(COc1ccc(Cl)cc1)NCCc1cnc[nH]1,–,·,–,–,·,·
CCOc1ccc(-c2cc(C)[n+](CCO)c(-c3ccc(OCC)cc3)c2)cc1,–,–,–,–,57,72
COc1ccc(CNCCc2c[nH]c3ccccc23)c(OC)c1C,–,·,–,–,·,·
CCOc1ccc(-c2cc(C)[n+](CCc3ccc(OC)c(OC)c3)c(-c3ccc(OCC)cc3)c2)cc1,–,·,–,–,·,·
CN(C)c1ccc(C(=O)N/N=C/C23CC[C@@H](O)CC2(O)CC[C@@H]2[C@@H]3CCC3(C)C(C4=CC(=O)OC4)CCC23O)cc1 (some centres undefined),–,·,95,–,–,–
COC(=O)CNC(=O)c1cn(CCC#N)nc1-c1ccc(F)cc1,–,–,–,–,–,–
COC(=O)C1=C(N)Oc2cc(C)oc(=O)c2C12C(=O)Nc1ccccc12 (centres undefined),–,–,–,–,–,–
Nc1ncnc2c1ccn2[C@@H]1O[C@H](CO)[C@@H](O)[C@H]1O,·,·,107,·,·,·
Clc1ccc(C[n+]2c(-c3ccccc3)cc(-c3ccccc3)cc2-c2ccccc2)cc1,·,·,–,·,·,·
SMILES,IEC-6 tox,APP transl inh,aSyn UTR inh,KLF5 inh,Ba/F3 V617F tox,BaF3 parental
CC1(C)C(C(=O)N2CCN(C(=O)c3ccccc3)CC2)C1(C)C,–,·,–,–,·,·
CC(=O)c1cn(CC(=O)NCCc2c[nH]c3ccccc23)c2ccccc12,–,·,–,–,·,·
C1=C(c2c[nH]c3ccccc23)CCN(Cc2ccccc2)C1,–,–,–,–,97,76
O=C(COc1ccccc1)N1CCN(CC2CC=CCC2)CC1 (centres undefined),–,·,–,–,·,·
CCC1(OC(=O)CN)C(=O)OCc2c1cc1n(c2=O)Cc2cc3ccccc3nc2-1 (centres undefined),96,·,103,104,99,96
c1ccc(-c2nnc(C3CC(c4cccnc4)=NO3)o2)cc1 (centres undefined),·,·,–,·,·,·
Cc1nc2cc(-c3cccc(F)c3)nn2c(C)c1CCC(=O)N1CCC2(CC1)OCCO2,–,–,77,–,–,–
Cc1ccc(S(=O)(=O)N(c2cc(Cl)c(O)c(Cl)c2)P(=O)(OC(C)C)OC(C)C)cc1,–,–,–,–,–,–
CC(=O)OC1CC[C@]2(C#N)[C@H]3CC[C@]4(C)[C@H](C5C=CC(=O)O5)CCC4(O)C3CCC2(O)C1 (some centres undefined),–,·,85,–,·,·
COc1ccc(C(=O)N/N=C/C23CC[C@@H](O)CC2(O)CC[C@@H]2[C@@H]3CCC3(C)C(C4=CC(=O)OC4)CCC23O)cc1 (some centres undefined),–,·,89,–,–,–
Nc1ccc2ccc3cccc[n+]3c2c1,–,·,–,–,·,·
Cc1cc(C)[n+](C2C3CC4CC(C3)CC2C4)o1 (centres undefined),–,–,–,–,67.7,65.8
CC(=O)c1cn(Cc2ccccc2C#N)c2ccccc12,–,–,–,–,46,67
O=Cc1cn(Cc2cccc([N+](=O)[O-])c2)c2ccccc12,–,–,94.2,–,–,–
O=c1[nH]c(=O)n(-c2ccccc2)c(O)c1/C=C1/C(c2ccccc2)=Nc2ccccc21,55.4,68.1,–,–,79.7,67.9
CCN(CC)S(=O)(=O)c1cccc(N=Nc2c(O)n(CC)c(=S)n(CC)c2=O)c1,–,·,–,–,–,–
COC(=O)C1=C(c2cc3ccccc3o2)C[C@@H]2CC[C@H]1N2C(=O)N1CCCCC1,·,·,66.4,·,·,·
C[C@@H]1CC[C@H]2[C@@H](C)C(=O)O[C@@H]3O[C@@]4(C)CC[C@@H]1[C@]32OO4,–,·,–,–,·,·
CN(C)c1ccc(/C=C/C=C/c2sc3ccccc3[n+]2C)cc1,–,·,?,–,98.9,78.9
COc1ccc(-[n+]2c(-c3ccccc3)cc(-c3ccccc3)cc2-c2ccccc2)cc1,·,·,81,·,·,·
O=[N+]([O-])c1ccc(CN2CC=C(c3ccccc3)CC2)cc1,–,·,–,–,·,·
CC(=O)Nc1ccc(OC(=O)N2CCCCC2)cc1,–,–,69,–,–,–
CCC1(C(=O)c2ccccc2)C2c3ccccc3OC(=O)C21C(C)=O (centres undefined),–,·,–,–,–,–
COC1CC(OC2CCC3(C)C(CCC4C3CCC3(C)C(C5=CC(=O)OC5)C(OC(C)=O)CC43O)C2)OC(C)C1OC1OC(COC2OC(CO)C(O)C(O)C2O)C(O)C(O)C1O (centres undefined),·,·,115,·,·,·

# High-throughput results as filed in PubChem.
